Drawing on PubChem BioAssay, this text covers growth inhibition, inhibition and outcome for 21 compounds.

The nature of assay [1]: antimalarial activity against Dd2 strain (AID 2302;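 active means growth inhibition above 50% at the single 2 µM test dose, taken to imply half-maximal potency below 2 µM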;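 further: 0% = DMSO untreated growth and 100% = chloroquine plus artemisinin killed control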). Conditions: P. falciparum Dd2 in RBCs, LDH growth readout, 72 h; at 2 µM; stronger effect = higher value.
Assay [2] is described as follows: HepG2 cytotoxicity, primary screen, cytotoxicity control for P. falciparum antimalarial project, cell-based, ATP luminescence (AID 2303;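 active means inhibition above 50%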;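 further: 0% = DMSO wells and 100% = digitonin-killed cells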). Conditions: HepG2 viability, 24-48 h, at 10 µM, stronger effect = higher value.
Assay [3] has as its target L-lactate dehydrogenase (Plasmodium falciparum (isolate CDC / Honduras)) (UniProt Q27743). As to the kind of experiment: PfLDH activity inhibition – cell lysate, 3D7 strain, counter-screen for P. falciparum growth inhibition project (AID 2304).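 Further: 0% = vehicle and 100% = reference inhibitor.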 Particulars: P. falciparum 3D7 crude extract, LDH APAD/NBT absorbance; at 2 µM; stronger effect = higher value. On the technique in general: The purpose of a counterscreen is to sort out artefacts and off-target activity.

Assay [4] is described as follows: inhibition of 3D7 malaria parasite growth – strain 3D7 (AID 2306).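 Further: 0% = DMSO wells and 100% = chloroquine plus artemisinin control wells.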 Particulars: P. falciparum 3D7 erythrocytic growth, LDH absorbance, 72 h; at 2 µM; stronger effect = higher value.
In assay [5] the target is Calcium-dependent protein kinase 1 (Plasmodium falciparum (isolate 3D7)) (UniProt P62344). As to the kind of experiment: PfCDPK1 kinase inhibitors, biochemical, TCAMS library (AID 1159585; cut-off not given, nearly all actives have IC50 up to about 0.98 µM;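 further: inhibitors leave more ATP so luminescence rises with inhibition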). Particulars: recombinant PfCDPK1, Kinase-Glo ATP depletion luminescence. Background: In Kinase-Glo more light means more ATP remaining.
Sequence of Calcium-dependent protein kinase 1 (Plasmodium falciparum (isolate 3D7)) (P62344 whole entry, looked up): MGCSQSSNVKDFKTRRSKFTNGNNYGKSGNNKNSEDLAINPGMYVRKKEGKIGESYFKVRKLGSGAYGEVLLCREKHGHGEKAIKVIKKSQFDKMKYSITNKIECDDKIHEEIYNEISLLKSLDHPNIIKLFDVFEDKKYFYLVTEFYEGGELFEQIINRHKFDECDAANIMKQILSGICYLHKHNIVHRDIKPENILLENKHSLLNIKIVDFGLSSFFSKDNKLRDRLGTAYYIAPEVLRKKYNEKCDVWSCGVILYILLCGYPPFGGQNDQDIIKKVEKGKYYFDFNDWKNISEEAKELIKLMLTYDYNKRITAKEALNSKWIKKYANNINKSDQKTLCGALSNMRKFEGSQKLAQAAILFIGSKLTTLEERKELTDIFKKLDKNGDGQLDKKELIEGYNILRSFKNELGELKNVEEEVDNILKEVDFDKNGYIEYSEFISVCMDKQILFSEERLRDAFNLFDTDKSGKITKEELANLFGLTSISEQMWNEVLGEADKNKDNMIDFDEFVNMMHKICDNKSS
The target of assay [6] is Plasmodium falciparum protein kinase 6 (PK6, PF3D7_1337100) (UniProt Q8IDW1). The experiment in a line: PfPK6 kinase inhibitors, biochemical, TCAMS library (AID 1159586). Particulars: recombinant PfPK6, Kinase-Glo ATP depletion luminescence.
Sequence of Plasmodium falciparum protein kinase 6 (PK6, PF3D7_1337100) (Q8IDW1 1-305): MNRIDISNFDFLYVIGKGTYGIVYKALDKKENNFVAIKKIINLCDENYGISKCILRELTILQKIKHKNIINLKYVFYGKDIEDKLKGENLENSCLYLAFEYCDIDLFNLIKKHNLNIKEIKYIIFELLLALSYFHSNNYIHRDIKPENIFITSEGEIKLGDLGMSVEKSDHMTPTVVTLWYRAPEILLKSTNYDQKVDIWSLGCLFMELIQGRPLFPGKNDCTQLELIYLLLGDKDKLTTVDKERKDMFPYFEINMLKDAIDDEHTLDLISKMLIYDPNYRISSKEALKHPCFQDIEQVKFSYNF
Assay [7] deals with Protein kinase 7 (PK7), Plasmodium falciparum 3D7 (PF3D7_0213400) (UniProt Q7YTF7). As to the kind of experiment: inhibition of Plasmodium PK7 catalytic activity – biochemical, TCAMS antimalarial set, Kinase-Glo luminescence (AID 1159587). Conditions: recombinant PfPK7, Kinase-Glo ATP depletion luminescence.
Sequence of Protein kinase 7 (PK7), Plasmodium falciparum 3D7 (PF3D7_0213400) (Q7YTF7 1-343): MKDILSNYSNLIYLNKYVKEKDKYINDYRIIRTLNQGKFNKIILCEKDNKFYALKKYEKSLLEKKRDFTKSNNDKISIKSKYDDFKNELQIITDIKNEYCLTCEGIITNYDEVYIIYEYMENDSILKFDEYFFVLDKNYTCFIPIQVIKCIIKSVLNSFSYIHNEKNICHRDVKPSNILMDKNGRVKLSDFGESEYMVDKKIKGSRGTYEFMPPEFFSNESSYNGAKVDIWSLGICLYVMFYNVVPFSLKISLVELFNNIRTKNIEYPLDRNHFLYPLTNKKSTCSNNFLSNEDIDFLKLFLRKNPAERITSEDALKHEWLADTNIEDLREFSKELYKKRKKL
Assay [8] has as its target Calcium-dependent protein kinase 4 (Plasmodium falciparum (isolate 3D7)) (UniProt Q8IBS5). As to the kind of experiment: PfCDPK4 kinase inhibitors, biochemical, TCAMS library (AID 1159588; cut-off not given, nearly all actives have IC50 up to about 0.91 µM). Particulars: recombinant PfCDPK4, Kinase-Glo ATP depletion luminescence.

A number with no mark means an inactive call. For part of these data: Measured potencies and affinities stand elsewhere. Activity calls are given as the source filed them. Unless noted, how the calls were made is not given here.

Broadly, the inhibition is the relative decrease from the control value, in per cent.

Sequence of L-lactate dehydrogenase (Plasmodium falciparum (isolate CDC / Honduras)) (Q27743 whole entry, looked up): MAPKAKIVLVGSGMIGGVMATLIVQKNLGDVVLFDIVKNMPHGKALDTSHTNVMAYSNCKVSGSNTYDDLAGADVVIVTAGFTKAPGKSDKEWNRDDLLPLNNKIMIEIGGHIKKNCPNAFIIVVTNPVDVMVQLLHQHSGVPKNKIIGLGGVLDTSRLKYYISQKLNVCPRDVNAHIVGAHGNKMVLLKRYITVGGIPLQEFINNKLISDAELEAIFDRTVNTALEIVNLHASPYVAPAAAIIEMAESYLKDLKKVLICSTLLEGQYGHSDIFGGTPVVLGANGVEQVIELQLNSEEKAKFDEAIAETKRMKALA
Sequence of Calcium-dependent protein kinase 4 (Plasmodium falciparum (isolate 3D7)) (Q8IBS5 whole entry, looked up): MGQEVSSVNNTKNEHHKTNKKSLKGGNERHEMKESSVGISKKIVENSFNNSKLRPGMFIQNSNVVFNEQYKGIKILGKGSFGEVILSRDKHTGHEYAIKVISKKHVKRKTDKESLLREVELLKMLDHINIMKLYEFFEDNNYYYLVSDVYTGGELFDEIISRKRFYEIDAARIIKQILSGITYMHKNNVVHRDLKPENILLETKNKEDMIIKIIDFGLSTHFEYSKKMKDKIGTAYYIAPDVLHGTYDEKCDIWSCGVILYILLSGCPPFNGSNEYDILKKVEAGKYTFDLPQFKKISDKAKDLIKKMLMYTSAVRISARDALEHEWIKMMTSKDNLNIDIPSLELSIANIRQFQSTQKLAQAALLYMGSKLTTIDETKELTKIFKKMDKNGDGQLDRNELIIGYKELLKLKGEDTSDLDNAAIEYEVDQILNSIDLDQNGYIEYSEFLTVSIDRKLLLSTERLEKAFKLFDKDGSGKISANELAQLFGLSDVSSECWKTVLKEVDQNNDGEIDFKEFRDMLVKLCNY

As to `C=CCOC(=O)N1CCC(CNCc2ccc(-c3cccc(-c4nc5ccc(F)cc5[nH]4)c3)cc2)C1` (stereo not drawn), the figures for the growth inhibition in assay [1] and in assay [4] were 99% (active) and 102% (active), respectively. Further, the figures for the inhibition in assay [2] and in assay [3] were 26% and -2%, respectively. Also, the result in assay [5], in assay [6], in assay [7] and in assay [8] was inactive.

As for `Cc1ccc(S(=O)(=O)N2CCCN(C(=O)c3cc(-c4ccccc4)n[nH]3)CC2)cc1`, the values for the growth inhibition in assay [1] and in assay [4] were 93% (active) and 96% (active), respectively. Besides, the inhibition in assay [2] was 11%; in assay [3] it was -2%. The outcome in assay [5], in assay [6], in assay [7] and in assay [8] was inactive.

`O=C(Nc1ccc(C(F)(F)F)cc1)c1cccc(S(=O)(=O)NC2CCN(CC3CCCCC3)C2)c1` (stereo not drawn): the growth inhibition in assay [1] is 10%; in assay [4], 98% (active). The inhibition is 32% in assay [2] and -2% in assay [3]. The outcome in assay [5], in assay [6], in assay [7] and in assay [8] was inactive.

Take `CCOc1cc(N)c2nc3ccc([N+](=O)[O-])cc3cc2c1`: the values for the growth inhibition in assay [1] and in assay [4] were 78% (active) and 100% (active), respectively. In addition, the results for the inhibition in assay [2] and in assay [3] were 73% (active) and 7%, respectively. In addition, the outcome in assay [5], in assay [6], in assay [7] and in assay [8] was inactive.

For `CC(C)NCc1cccc(-c2ccc(NC(=O)c3cccc(C#N)c3)cc2)c1`, the growth inhibition in assay [1] is 95% (active); in assay [4], 101% (active). Also, the inhibition in assay [2] is 22%; in assay [3] it was 6%. Further, the result in assay [5], in assay [6], in assay [7] and in assay [8] was inactive.

For the compound `Cc1ccc(CNC(=O)[C@H](Cc2ccccc2)Nc2cc(C)nc(NCC3CCCCC3)n2)cc1`, the results for the growth inhibition in assay [1] and in assay [4] were 89% (active) and 101% (active), respectively. Besides, the inhibition in assay [2] was -10%; in assay [3] it was 0%. Moreover, the result in assay [5], in assay [6], in assay [7] and in assay [8] was inactive.

Take `O=C(/C=C/c1cc(C(F)(F)F)ccc1F)NCCCCCN1CCC(c2c[nH]c3ccccc23)CC1`: the growth inhibition in assay [1] was 4%; in assay [4], 88% (active). In addition, the values for the inhibition in assay [2] and in assay [3] were 39% and -1%, respectively. The outcome in assay [5], in assay [6], in assay [7] and in assay [8] was inactive.

Turning to `CSC1=NC(=Nc2c(C)cccc2C)C2(CCC(C(C)(C)C)CC2)N1c1ccc(O)cc1` (stereo not drawn), the growth inhibition in assay [1] was 93% (active); in assay [4] it was 97% (active). In addition, the inhibition was 5% in assay [2] and 1% in assay [3]. For the same compound, the outcome in assay [5], in assay [6], in assay [7] and in assay [8] was inactive.

For `CN1CCC(NCc2cccc(-c3cccc(S(=O)(=O)NCc4ccccc4)c3)c2)CC1`, the growth inhibition is 6% in assay [1] and 100% (active) in assay [4]. The inhibition in assay [2] is 57% (active); in assay [3], -2%. Further, the outcome in assay [5], in assay [6], in assay [7] and in assay [8] was inactive.

As for `O=C(/C=C/c1ccc(Cl)c(Cl)c1)NCCCCCN1CCCN(C(=O)Nc2cccc(Cl)c2)CC1`, the values for the growth inhibition in assay [1] and in assay [4] were 2% and 102% (active), respectively. The results for the inhibition in assay [2] and in assay [3] were 11% and 0%, respectively. Besides, the result in assay [5], in assay [6], in assay [7] and in assay [8] was inactive.

As for `Cc1[nH]c(C)c(-c2ccc(OCc3cc(C(F)(F)F)cc(C(F)(F)F)c3)nc2)c(=O)c1Br`, the figures for the growth inhibition in assay [1] and in assay [4] were 96% (active) and 98% (active), respectively. Moreover, the inhibition is 28% in assay [2] and -2% in assay [3]. For the same compound, the result in assay [5], in assay [6], in assay [7] and in assay [8] was inactive.

As for `O=C(CN1CCN(C(C(=O)Nc2cc(C(F)(F)F)ccc2Cl)c2ccccc2)CC1)NC1CC1` (stereo not drawn), the growth inhibition is 93% (active) in assay [1] and 95% (active) in assay [4]. The inhibition in assay [2] is -6%; in assay [3], -3%. Besides, the result in assay [5], in assay [6], in assay [7] and in assay [8] was inactive.

With `O=c1cc(NCCCNCc2sc(Br)nc2Br)[nH]c2ccccc12`, the values for the growth inhibition in assay [1] and in assay [4] were 44% and 92% (active), respectively. Moreover, the figures for the inhibition in assay [2] and in assay [3] were 1% and -2%, respectively. Besides, the result in assay [5], in assay [6], in assay [7] and in assay [8] was inactive.

For `C=C(C)COc1ccc(-c2n[nH]c(C(F)(F)F)c2-c2ccccc2OC)c(O)c1`, the results for the growth inhibition in assay [1] and in assay [4] were 72% (active) and 98% (active), respectively. For the same compound, the inhibition in assay [2] is 19%; in assay [3], -5%. Besides, the outcome in assay [5], in assay [6], in assay [7] and in assay [8] was inactive.

For the compound `FC(F)(F)COc1c(CCNCCCCNCCc2ccc3ccccc3c2OCC(F)(F)F)ccc2ccccc12`, the growth inhibition in assay [1] is 97% (active); in assay [4] it was 101% (active). The inhibition was 99% (active) in assay [2] and -3% in assay [3]. The result in assay [5], in assay [6], in assay [7] and in assay [8] was inactive.

For `Fc1cccc(Cn2ncc3cc(Nc4ncnc5sc(C#Cc6ncc[nH]6)cc45)ccc32)c1`, the growth inhibition in assay [1] is 30%; in assay [4], 101% (active). For the same compound, the inhibition in assay [2] is 31%; in assay [3], 0%. Besides, the result in assay [5], in assay [6], in assay [7] and in assay [8] was inactive.

Consider `CC(=O)NCC(=O)NC1=NC(C)(C)N(OCc2ccc3ccccc3c2)C(N)=N1`, for which the values for the growth inhibition in assay [1] and in assay [4] were 97% (active) and 95% (active), respectively. Besides, the inhibition in assay [2] was 66% (active); in assay [3] it was -1%. The outcome in assay [5], in assay [6], in assay [7] and in assay [8] was inactive.

In the case of `NCCCNc1nc(Nc2ccc(C(F)(F)F)cc2F)c2c(=O)[nH]ccc2n1`, the values for the growth inhibition in assay [1] and in assay [4] were 15% and 95% (active), respectively. In addition, the inhibition is 23% in assay [2] and -1% in assay [3]. In addition, the outcome in assay [5], in assay [6], in assay [7] and in assay [8] was inactive.

`CC[C@H](C)CNC(=O)c1cncc(-c2ccc(CN(C)C3CCN(C)CC3)cc2)c1`: the growth inhibition in assay [1] was 97% (active); in assay [4], 101% (active). Besides, the inhibition in assay [2] was -16%; in assay [3], -2%. In addition, the outcome in assay [5], in assay [6], in assay [7] and in assay [8] was inactive.

In the case of `CC(C)(C)c1ccc(CN2CCC(CNC(=O)c3cc(-c4cccc(C(F)(F)F)c4)cs3)C2)cc1` (stereo not drawn), the growth inhibition in assay [1] is 84% (active); in assay [4] it was 100% (active). Also, the results for the inhibition in assay [2] and in assay [3] were 80% (active) and 1%, respectively. The result in assay [5], in assay [6], in assay [7] and in assay [8] was inactive.

Take `Fc1ccc2nc(-c3ccc(-c4ccc(CNCc5ccccc5)cc4)cc3)[nH]c2c1`: the growth inhibition is 94% (active) in assay [1] and 101% (active) in assay [4]. Also, the inhibition was 35% in assay [2] and -4% in assay [3]. Also, the result in assay [5], in assay [6], in assay [7] and in assay [8] was inactive.
